Compound activity (PubChem BioAssay)
ANO1 activ: mouse TMEM16A channel activation, primary screen. actives 0.3% (n = 340,000). AID 623877. B-score at 10 µM. HEK293 TMEM16A/YFP-H148Q/I152L, iodide quench fluorescence; active compounds read low;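 active = fluorescence-ratio B-score plate-corrected deviation score at least 3 library SD below zero, with starting fluorescence score within 5 deviations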;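 note: channel opened by trigger with iodide after compound preincubation; score built on the fluorescence ratio of max minus min over baseline; more negative score means more quench and so TMEM16A activation or potentiation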
DAGLB inhibitor: diacylglycerol lipase beta (human) inhibition. Q8NCG7. HEK293T DAGLB membrane lysate, EnzChek fluorogenic substrate. inhibition, % at 5.17 µM. actives 0.059% (n = 340,000); in the data active = inhibition above about 34%
Target sequence (Q8NCG7 whole entry, looked up): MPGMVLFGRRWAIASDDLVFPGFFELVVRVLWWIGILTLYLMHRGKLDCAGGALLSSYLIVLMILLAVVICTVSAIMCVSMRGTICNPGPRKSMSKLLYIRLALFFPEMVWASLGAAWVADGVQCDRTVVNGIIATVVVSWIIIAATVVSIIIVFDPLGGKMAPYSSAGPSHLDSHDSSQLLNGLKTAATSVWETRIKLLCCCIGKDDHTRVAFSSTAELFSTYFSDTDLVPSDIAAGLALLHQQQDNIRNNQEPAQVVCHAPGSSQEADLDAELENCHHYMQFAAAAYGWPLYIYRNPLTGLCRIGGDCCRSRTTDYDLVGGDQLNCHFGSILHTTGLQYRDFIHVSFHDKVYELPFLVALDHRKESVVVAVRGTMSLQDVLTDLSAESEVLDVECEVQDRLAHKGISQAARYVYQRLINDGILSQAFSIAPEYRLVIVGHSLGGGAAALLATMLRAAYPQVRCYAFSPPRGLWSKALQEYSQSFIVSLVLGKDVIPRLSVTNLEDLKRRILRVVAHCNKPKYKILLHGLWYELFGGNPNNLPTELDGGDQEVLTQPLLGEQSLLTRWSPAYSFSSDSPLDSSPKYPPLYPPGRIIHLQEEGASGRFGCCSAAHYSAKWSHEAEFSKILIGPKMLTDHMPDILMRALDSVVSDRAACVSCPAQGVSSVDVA
TMEM16A inh: mouse TMEM16A channel inhibition, primary screen; Q8BHY3; normalized B-score (activity score, 25-100; higher = stronger inhibition) at 10 µM; AID 588511; HEK293 TMEM16A/YFP iodide influx fluorescence, ionomycin; actives 1.2% (n = 310,000);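 active = ratio plate-corrected score three or more library SD toward inhibition, starting fluorescence score within five deviations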;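 note: score derived from kinetic fluorescence span divided by baseline fluorescence per well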
ABCB6 inh MLPCN: human ABCB6 transporter inhibition; Q9NP58; K562-ABCB6 porphyrin accumulation, flow cytometry, 1 h; active compounds read low; fluorescence ratio to DMSO, % at 10 µM; actives 0.19% (n = 360,000); AID 602162;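 active = fluorescence ratio to DMSO below 75%, the collection mean minus 3 SD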;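 note: signal is porphyrin accumulated inside mitochondria; lower ratio means ABCB6 inhibition with less porphyrin fluorescence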
hiPSC survival: increases survival of single human iPS cells | hiPSC single-cell survival, ATPlite luminescence; 100% = ROCK inhibitor wells, 0% = DMSO | survival enhancement, % at 20 µM | actives 0.044% (n = 360,000) | AID 602274; in the data active = survival enhancement above about 18%;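 note: cells exposed to compounds for 16 hours before the ATP read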
TMEM16A reconf: reconfirmed blocker of mouse TMEM16A calcium-activated chloride channel; shares compounds with TMEM16A inh; HEK293 TMEM16A/YFP-H148Q, iodide quench fluorescence; ionomycin added to raise cell calcium; inhibition, % at 10 µM; actives 39% (n = 2,300);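 active = mean duplicate percent inhibition, scaled so buffer wells are 0 and the reference blocker 100, over three buffer SD above buffer mean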
TMEM16A Ca cntr: calcium mobilization counter-screen hit for TMEM16A inhibitor series; shares compounds with TMEM16A inh; TMEM16A/YFP HEK293, Fluo4 calcium mobilization; calcium response (% of ionomycin), % at 10 µM; actives 2% (n = 2,300); AID 652231;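 active = duplicate-averaged calcium signal over 20% of the ionomycin maximum, relative to buffer baseline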;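 note: each well's signal is peak minus trough fluorescence divided by its pre-addition baseline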
YFP-HEK293 quench: acts in parental YFP-HEK293 cells lacking TMEM16A, counter-screen | 2,300 tested, under 10 active | iodide YFP quench, ionomycin | YFP ratio F(max-min)/F0 at 10 µM | shares compounds with TMEM16A inh;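 active = yellow fluorescent protein signal ratio exceeding the buffer control mean by over 5 SD of those controls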;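 note: ratio is mean of duplicate wells from kinetic YFP trace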
ClC-1 rat inh: blocks the rat ClC-1 voltage-dependent chloride channel; shares compounds with TMEM16A inh; CHO ClC-1-YFP, iodide influx fluorescence quench; iodide control reads 0, buffer control 100; ratio percent, % at 10 µM; 2,300 tested, under 10 active; AID 652236;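 active = duplicate-mean ratio percent above the mean of iodide-only control wells, which defines zero, plus 5 of their SD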;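 note: higher percent means stronger block of ClC-1 iodide influx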
Each line names hits and unclear results; the compound was inactive in the other large screens (follow-up assays come after a bar, where shown). Compounds with a hit are over-represented: about 1.5% of the library has one in this group of screens.

C=CCOc1ccc(/C=C2\SC(=S)N(NS(=O)(=O)c3ccc(C)cc3)C2=O)cc1	TMEM16A inh 100 | TMEM16A reconf 72% | TMEM16A Ca cntr inactive | YFP-HEK293 quench inactive | ClC-1 rat inh inactive
Cc1c(C#N)c2ccccc2n1C	none
CCN(CC)S(=O)(=O)c1ccc(Oc2ccc(S(=O)(=O)N(CC)CC)cc2)cc1	TMEM16A inh 100 | TMEM16A reconf inactive | TMEM16A Ca cntr inactive | YFP-HEK293 quench inactive | ClC-1 rat inh inactive
Cc1nc2ccc(N=NC3=C(O)CCCC3=O)cc2s1	none | TMEM16A reconf inactive | TMEM16A Ca cntr inactive | YFP-HEK293 quench inactive | ClC-1 rat inh inactive
Cc1cccc(C(=O)NC(=S)NNC(=O)c2cccs2)c1	none
CN(C)S(=O)(=O)c1cc(NC(=O)COC(=O)Cc2cccc3ccccc23)ccc1Cl	TMEM16A inh 25 | TMEM16A reconf inactive | TMEM16A Ca cntr inactive | YFP-HEK293 quench inactive | ClC-1 rat inh inactive
CCCSc1oc(-c2ccco2)nc1S(=O)(=O)c1ccc(C)cc1	TMEM16A inh 25 | TMEM16A reconf inactive | TMEM16A Ca cntr inactive | YFP-HEK293 quench inactive | ClC-1 rat inh inactive
c1ccc(C2=NNC(c3ccccn3)=NN2)nc1	none
O=C1OC(c2ccccc2)=N/C1=C/c1cccc(OC(=O)c2cccs2)c1	TMEM16A inh 25 | TMEM16A reconf inactive | TMEM16A Ca cntr inactive | YFP-HEK293 quench inactive | ClC-1 rat inh inactive
Cc1cc(OCC(=O)Nc2ccncc2)c(C)cc1Br	TMEM16A inh 25 | TMEM16A reconf 34% | TMEM16A Ca cntr inactive | YFP-HEK293 quench inactive | ClC-1 rat inh inactive
COc1cc(-c2nc(S(=O)(=O)c3ccccc3)c(N3CCOCC3)o2)cc(OC)c1OC	TMEM16A inh 100 | TMEM16A reconf inactive | TMEM16A Ca cntr inactive | YFP-HEK293 quench inactive | ClC-1 rat inh inactive
CC(C)CN(C(=O)CSc1nnc(C2CC2)n1-c1ccccc1)C1CCS(=O)(=O)C1 (stereo unspecified)	none (no result: TMEM16A inh)
N#Cc1ccc(C(=O)N2CCCCC2c2cc(C(=O)Nc3ccc4c(c3)OCO4)no2)cc1 (stereo unspecified)	none (no result: ANO1 activ, DAGLB inhibitor, TMEM16A inh)
COc1ccc(Cc2nc(C(=O)NCc3ccccc3OC)cs2)cc1	none
O=c1c2c(n3cnnc3n1-c1ccccc1)-c1ccccc1CC21CCCCC1	none
S=C(NCCc1ccccc1)Nc1ccc(Cl)cc1	none
O=C(CSCc1nc2ccccc2[nH]1)N1CCN(c2ccc(F)cc2)CC1	TMEM16A inh 25 | TMEM16A reconf 19.5% | TMEM16A Ca cntr inactive | YFP-HEK293 quench inactive | ClC-1 rat inh inactive
COc1ccc2c(c1)CC/C(=C/c1ccco1)C2=O	none | TMEM16A reconf inactive | TMEM16A Ca cntr inactive | YFP-HEK293 quench inactive | ClC-1 rat inh inactive
COc1ccccc1N1CCN(C(=O)COc2ccc(C)cc2Br)CC1	TMEM16A inh 100 | TMEM16A reconf inactive | TMEM16A Ca cntr 22% | YFP-HEK293 quench inactive | ClC-1 rat inh inactive
CCCCn1nnnc1C1(C)CCC(=O)N1CC1CCCCC1 (stereo unspecified)	none (no result: ANO1 activ, DAGLB inhibitor, TMEM16A inh)
CC(=O)c1cnn(-c2ccccc2)c1C	none
CCOC(=O)c1c(NS(=O)(=O)c2ccc(Br)cc2)sc2c1CCC2	TMEM16A inh 100 | TMEM16A reconf 70% | TMEM16A Ca cntr inactive | YFP-HEK293 quench inactive | ClC-1 rat inh inactive
COCC(=O)Nc1ccc(C)c(Cl)c1	TMEM16A inh 100 | TMEM16A reconf inactive | TMEM16A Ca cntr inactive | YFP-HEK293 quench inactive | ClC-1 rat inh inactive
CC(C)(C)c1cccc(Cn2nnc3ccccc32)c1O	TMEM16A inh 100 | TMEM16A reconf 24% | TMEM16A Ca cntr inactive | YFP-HEK293 quench inactive | ClC-1 rat inh inactive
O=c1cc(-c2ccccc2)nc2c(-c3ccccc3)c(C(F)(F)F)[nH]n12	TMEM16A inh 100 (no result: DAGLB inhibitor) | TMEM16A reconf 58% | TMEM16A Ca cntr inactive | YFP-HEK293 quench inactive | ClC-1 rat inh inactive
C/C(=N\NC(=O)c1cccc(Cl)c1)C1C(=O)c2ccccc2C1=O	TMEM16A inh 100 | TMEM16A reconf inactive | TMEM16A Ca cntr inactive | YFP-HEK293 quench inactive | ClC-1 rat inh inactive
Cc1ccc(N2CCN(CC(O)COC3CCCCC3)CC2)cc1 (stereo unspecified)	TMEM16A inh 25 | TMEM16A reconf inactive | TMEM16A Ca cntr inactive | YFP-HEK293 quench inactive | ClC-1 rat inh inactive
COc1ccc(-c2csc(NC(=O)CS(=O)(=O)c3ccccc3)n2)cc1OC	none (no result: ANO1 activ, TMEM16A inh)
Oc1ccc(N2CCN(c3ncnc4sc(-c5ccccc5)cc34)CC2)cc1	none (no result: TMEM16A inh)
C[C@H](NC(=O)c1[nH]cnc1C(=O)N[C@H](C)c1ccccc1)c1ccccc1	none (no result: TMEM16A inh)
CC(=O)/C(C#N)=C1\NC(=O)C(Cc2cc(Cl)ccc2Cl)S1 (stereo unspecified)	TMEM16A inh 100 | TMEM16A reconf 46% | TMEM16A Ca cntr inactive | YFP-HEK293 quench inactive | ClC-1 rat inh inactive
Cc1cccc(-n2ncc3c(NCc4cccnc4)ncnc32)c1	none
Cc1cc(=O)oc2cc(OCC(O)CN3CCc4ccccc4C3)ccc12 (stereo unspecified)	TMEM16A inh 25 | TMEM16A reconf inactive | TMEM16A Ca cntr inactive | YFP-HEK293 quench inactive | ClC-1 rat inh inactive
c1ccc(OCCSc2nc3ccccc3[nH]2)cc1	none
O=C(COC(=O)/C=C/c1ccccc1[N+](=O)[O-])Nc1ccc(S(=O)(=O)N2CCOCC2)cc1	none (no result: TMEM16A inh)
COc1ccc(Cl)cc1NC(=O)CSc1cccc[n+]1[O-]	none (no result: TMEM16A inh)
O=C(COc1ccc(S(=O)(=O)NC2CCCCC2)cc1Cl)NCC1CCCO1 (stereo unspecified)	none
CCCN1CCN(C2CCCCC2NS(=O)(=O)c2ccc(Cl)cc2)CC1 (stereo unspecified)	none
C[C@H](NC(=O)OC(C)(C)C)c1nnc(SCC(=O)c2ccc(Cl)cc2)o1	TMEM16A inh 100 | TMEM16A reconf inactive | TMEM16A Ca cntr inactive | YFP-HEK293 quench inactive | ClC-1 rat inh inactive
